Assay [1] deals with T1, Inhibitor of nuclear factor kappa-B kinase subunit epsilon (Homo sapiens) (UniProt Q14164).
T1 sequence (whole entry): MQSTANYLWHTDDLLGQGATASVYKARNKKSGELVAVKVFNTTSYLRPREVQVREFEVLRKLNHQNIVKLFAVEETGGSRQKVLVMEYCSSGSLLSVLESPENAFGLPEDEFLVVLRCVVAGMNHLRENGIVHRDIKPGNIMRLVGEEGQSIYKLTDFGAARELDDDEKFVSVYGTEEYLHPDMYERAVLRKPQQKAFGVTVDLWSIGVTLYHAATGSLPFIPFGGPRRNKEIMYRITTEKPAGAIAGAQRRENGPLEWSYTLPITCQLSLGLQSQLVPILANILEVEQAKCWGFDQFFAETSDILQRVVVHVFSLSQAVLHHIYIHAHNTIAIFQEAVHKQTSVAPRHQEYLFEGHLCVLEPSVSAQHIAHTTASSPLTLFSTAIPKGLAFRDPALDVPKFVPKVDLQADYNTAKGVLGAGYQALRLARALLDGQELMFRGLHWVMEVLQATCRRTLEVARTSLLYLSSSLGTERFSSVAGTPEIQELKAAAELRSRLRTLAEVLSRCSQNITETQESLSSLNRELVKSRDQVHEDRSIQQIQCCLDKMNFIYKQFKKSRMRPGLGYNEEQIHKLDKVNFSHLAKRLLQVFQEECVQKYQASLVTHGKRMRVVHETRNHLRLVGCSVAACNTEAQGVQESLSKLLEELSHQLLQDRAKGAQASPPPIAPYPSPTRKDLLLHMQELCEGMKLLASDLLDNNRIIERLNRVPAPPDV
To be noted: at 1 µM.

The target of assay [2] is T2, Serine/threonine-protein kinase Nek1 (Homo sapiens) (UniProt Q96PY6).
T2 sequence (whole entry): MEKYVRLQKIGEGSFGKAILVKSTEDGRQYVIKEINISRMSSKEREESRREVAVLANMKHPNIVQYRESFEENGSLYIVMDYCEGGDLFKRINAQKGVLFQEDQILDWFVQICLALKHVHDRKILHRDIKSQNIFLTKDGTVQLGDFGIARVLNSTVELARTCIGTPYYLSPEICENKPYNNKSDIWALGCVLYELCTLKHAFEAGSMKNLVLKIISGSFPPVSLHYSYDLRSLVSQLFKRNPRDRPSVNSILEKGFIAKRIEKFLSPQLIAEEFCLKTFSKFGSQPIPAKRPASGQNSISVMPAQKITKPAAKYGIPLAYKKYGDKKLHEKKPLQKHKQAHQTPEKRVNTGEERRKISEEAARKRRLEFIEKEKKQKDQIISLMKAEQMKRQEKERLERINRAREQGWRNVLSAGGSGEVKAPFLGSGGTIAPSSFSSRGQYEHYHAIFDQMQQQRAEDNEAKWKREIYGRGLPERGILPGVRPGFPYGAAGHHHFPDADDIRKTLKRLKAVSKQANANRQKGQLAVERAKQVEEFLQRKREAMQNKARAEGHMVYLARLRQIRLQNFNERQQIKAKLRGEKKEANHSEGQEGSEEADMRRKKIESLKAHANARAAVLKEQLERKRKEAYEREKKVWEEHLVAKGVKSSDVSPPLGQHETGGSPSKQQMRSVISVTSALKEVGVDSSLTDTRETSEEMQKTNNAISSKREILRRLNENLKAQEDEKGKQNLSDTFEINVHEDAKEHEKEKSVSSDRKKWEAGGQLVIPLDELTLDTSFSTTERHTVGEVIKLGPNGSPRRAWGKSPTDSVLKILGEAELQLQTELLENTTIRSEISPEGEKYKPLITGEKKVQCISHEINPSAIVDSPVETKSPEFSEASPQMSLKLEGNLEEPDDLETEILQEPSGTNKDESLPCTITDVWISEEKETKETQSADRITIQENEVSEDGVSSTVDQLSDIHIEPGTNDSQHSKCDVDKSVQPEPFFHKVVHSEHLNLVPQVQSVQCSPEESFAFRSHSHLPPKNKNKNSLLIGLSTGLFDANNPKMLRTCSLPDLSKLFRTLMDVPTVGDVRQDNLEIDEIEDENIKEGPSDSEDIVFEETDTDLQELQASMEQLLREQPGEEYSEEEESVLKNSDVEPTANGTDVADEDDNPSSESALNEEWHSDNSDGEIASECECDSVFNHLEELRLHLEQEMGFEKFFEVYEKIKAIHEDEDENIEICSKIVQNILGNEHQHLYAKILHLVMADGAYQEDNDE
To be noted: at 0.1 µM.

The target of assay [3] is T2, Serine/threonine-protein kinase Nek1 (Homo sapiens). The settings on record: at 1 µM.
For assay [4], the target named is T3, Serine/threonine-protein kinase Nek2 (Homo sapiens) (UniProt P51955).
T3 sequence (whole entry): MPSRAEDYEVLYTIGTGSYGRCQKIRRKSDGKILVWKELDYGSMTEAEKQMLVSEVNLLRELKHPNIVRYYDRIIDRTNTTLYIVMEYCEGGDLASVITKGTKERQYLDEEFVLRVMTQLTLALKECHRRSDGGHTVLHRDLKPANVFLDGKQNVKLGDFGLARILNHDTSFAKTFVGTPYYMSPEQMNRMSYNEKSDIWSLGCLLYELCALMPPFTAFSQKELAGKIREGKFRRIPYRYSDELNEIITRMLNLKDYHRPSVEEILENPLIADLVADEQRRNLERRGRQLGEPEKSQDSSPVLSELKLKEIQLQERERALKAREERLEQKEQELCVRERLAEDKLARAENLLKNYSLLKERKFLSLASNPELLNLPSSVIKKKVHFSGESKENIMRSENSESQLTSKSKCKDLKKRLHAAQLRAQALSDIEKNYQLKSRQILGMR
To be noted: at 0.1 µM.

Assay [5] concerns the target T3, Serine/threonine-protein kinase Nek2 (Homo sapiens). To be noted: at 1 µM.
The target of assay [6] is Serine/threonine-protein kinase Nek6 (Homo sapiens) (UniProt Q9HC98). The settings on record: at 0.1 µM.
Chain of Serine/threonine-protein kinase Nek6 (Homo sapiens) (Q9HC98 whole entry): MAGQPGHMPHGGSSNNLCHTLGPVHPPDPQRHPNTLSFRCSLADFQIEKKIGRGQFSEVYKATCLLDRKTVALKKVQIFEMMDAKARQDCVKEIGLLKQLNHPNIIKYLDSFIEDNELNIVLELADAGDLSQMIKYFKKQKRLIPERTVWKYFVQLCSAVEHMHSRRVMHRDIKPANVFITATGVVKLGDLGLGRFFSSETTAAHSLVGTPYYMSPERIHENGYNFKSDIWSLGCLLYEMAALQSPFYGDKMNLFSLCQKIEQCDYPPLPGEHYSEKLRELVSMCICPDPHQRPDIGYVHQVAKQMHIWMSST
Assay [7] has the same target. To be noted: at 1 µM.
In assay [8] the target is Serine/threonine-protein kinase Nek7 (Homo sapiens) (UniProt Q8TDX7). To be noted: at 0.1 µM.
Chain of Serine/threonine-protein kinase Nek7 (Homo sapiens) (Q8TDX7 whole entry, looked up): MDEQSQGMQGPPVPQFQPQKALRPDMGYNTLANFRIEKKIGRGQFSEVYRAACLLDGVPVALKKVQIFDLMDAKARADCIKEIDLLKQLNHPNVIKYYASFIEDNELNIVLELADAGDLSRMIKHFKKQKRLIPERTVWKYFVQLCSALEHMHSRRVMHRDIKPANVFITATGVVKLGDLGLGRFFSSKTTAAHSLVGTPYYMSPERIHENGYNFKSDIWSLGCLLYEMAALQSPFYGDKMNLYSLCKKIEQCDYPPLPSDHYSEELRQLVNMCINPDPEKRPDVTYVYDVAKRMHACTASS
For assay [9] the target is unchanged. To be noted: at 1 µM.
Assay [10] concerns the target T4, Serine/threonine-protein kinase Nek9 (Homo sapiens) (UniProt Q8TD19).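 Also: reported value is the mean percent inhibition of NEK9.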
T4 sequence (whole entry): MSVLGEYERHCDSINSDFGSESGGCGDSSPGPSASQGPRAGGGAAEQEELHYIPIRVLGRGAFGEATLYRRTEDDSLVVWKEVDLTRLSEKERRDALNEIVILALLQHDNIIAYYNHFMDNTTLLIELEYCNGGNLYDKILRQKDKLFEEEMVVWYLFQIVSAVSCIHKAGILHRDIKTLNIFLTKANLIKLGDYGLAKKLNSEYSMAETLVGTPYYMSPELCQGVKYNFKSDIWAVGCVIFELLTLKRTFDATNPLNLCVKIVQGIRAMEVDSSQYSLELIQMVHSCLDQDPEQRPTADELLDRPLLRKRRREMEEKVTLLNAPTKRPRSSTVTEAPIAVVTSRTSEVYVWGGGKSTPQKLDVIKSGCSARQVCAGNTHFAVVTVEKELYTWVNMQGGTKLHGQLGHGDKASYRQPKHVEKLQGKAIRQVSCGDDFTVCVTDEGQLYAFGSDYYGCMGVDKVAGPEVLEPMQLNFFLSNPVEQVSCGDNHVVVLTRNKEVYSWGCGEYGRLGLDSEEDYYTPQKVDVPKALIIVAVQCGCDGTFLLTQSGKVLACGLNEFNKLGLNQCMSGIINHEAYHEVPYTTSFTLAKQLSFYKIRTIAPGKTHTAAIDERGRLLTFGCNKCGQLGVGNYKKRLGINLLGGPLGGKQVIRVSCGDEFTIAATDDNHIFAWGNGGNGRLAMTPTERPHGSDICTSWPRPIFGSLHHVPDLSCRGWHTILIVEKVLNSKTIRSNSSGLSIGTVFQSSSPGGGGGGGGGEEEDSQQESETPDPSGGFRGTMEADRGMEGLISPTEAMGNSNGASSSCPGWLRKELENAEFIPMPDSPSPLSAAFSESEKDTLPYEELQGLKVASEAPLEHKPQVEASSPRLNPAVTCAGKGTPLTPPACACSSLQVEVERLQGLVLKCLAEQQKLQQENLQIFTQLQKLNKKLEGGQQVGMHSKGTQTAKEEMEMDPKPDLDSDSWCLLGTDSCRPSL
The settings on record: at 0.1 µM.

The record followed here is ChEMBL document CHEMBL1961873, “Compounds: GSK PKIS; Assays: Nanosyn kinase panel” (2012).

Molecules are shown by their SMILES.

As to `COc1cc2c(cc1Nc1nc(N3CCc4ccccc43)c3cc[nH]c3n1)N(C(=O)CN(C)C)CC2`, the inhibition is -0.46% in assay [1]; 1.31% in assay [2]; 1% in assay [3]; 2.74% in assay [4]; 3.53% in assay [5]; 0.8% in [6]. Also, the inhibition is -0.68% in assay [7], 3.4% in [8], 3.29% in [9] and 4.32% in assay [10].
`CC(=O)Nc1cccc(C#Cc2cncnc2Nc2ccc(OCc3cccc(F)c3)c(Cl)c2)n1`: the inhibition in assay [1] is 1.53%; in [2], -2.25%; in [3] it was 1.58%; in assay [4], -2.96%; in assay [5], -1.9%; in assay [6] it was 1.43%. In addition, the inhibition in [7] was 4.26%; in assay [8] it was -4.17%; in assay [9], -3.8%; in [10], 0.45%.
With `COC(=O)Nc1nc2cc(Oc3ccc(NC(=O)Nc4cccc(C(=O)O)c4)cc3)ccc2[nH]1`, the inhibition in [1] is 3.63%; in assay [2], 0.04%; in [3] it was 2.1%; in assay [4] it was -0.46%; in assay [5], -6.05%; in assay [6] it was -0.14%. Further, the inhibition in assay [7] is -0.54%; in [8] it was -2.43%; in assay [9], -0.18%; in [10], 3.39%.
With `COc1cc(C=NNc2ncnc3c2cnn3-c2ccccc2)ccc1O`, the inhibition in assay [1] stood at 8.67%; in assay [2] it was 3.59%; in assay [3], 15.8%; in [4] it was 2.6%; in assay [5], 3.58%; in assay [6], 1.23%. Further, the inhibition in assay [7] was -0.37%; in assay [8], 3.01%; in assay [9], 5.26%; in assay [10], 3.36%.
In the case of `Cn1cc(C=C2C(=O)Nc3cccnc32)c2ccccc21`, the inhibition in assay [2] is 2.09%; in assay [3], 1.05%; in assay [4] it was 2.65%; in assay [5] it was 2.9%; in [6], 3.82%; in [7], -1.86%. Besides, the inhibition came out at 3.8% in assay [8], 4.49% in assay [9] and 2.88% in [10].
For the compound `COc1ccc(-c2coc3ncnc(N)c23)cc1`, the inhibition turned out to be 4.6% in assay [1]; 2.17% in assay [2]; 2.92% in assay [3]; 4.88% in assay [4]; 4.8% in assay [5]; 1.43% in [6]. The inhibition in assay [7] was determined as 2.31%; in assay [8] it was 6.65%; in assay [9], 4.79%; in assay [10], 6.76%.
On to `CCn1c(-c2nonc2N)nc2cncc(C(=O)N3CCNCC3)c21`, for which the inhibition in [1] was 7.71%; in assay [2], 4.64%; in [3], 3.76%; in [4] it was 3.46%; in [5] it was 5.88%; in [6] it was 1.92%. The inhibition in assay [7] amounted to 3.67%; in [8] it was 2.41%; in assay [9] it was 10.8%; in assay [10] it was 6%.
As to `CCCN1CCC=C(c2ccc(Nc3nc(Nc4ccccc4C(N)=O)c4cc[nH]c4n3)c(C)c2)C1`, the inhibition turned out to be 10.3% in assay [1]; 3.93% in assay [2]; 8.78% in assay [3]; 6.91% in assay [4]; 7.52% in assay [5]; 0.8% in assay [6]. Also, the inhibition in assay [7] is 5.18%; in assay [8], 4.64%; in assay [9] it was 14%; in assay [10] it was 7.78%.
Turning to `CCCN1CCC(Oc2cc(Nc3nc(Nc4cccc(F)c4C(N)=O)c4cc[nH]c4n3)c(OC)cc2Cl)CC1`, the inhibition in assay [1] was -1.68%; in assay [2] it was 0.59%; in assay [3], 0.62%; in assay [4], -0.38%; in assay [5] it was 1.09%; in assay [6] it was 0.14%. In addition, the inhibition in [7] is -2.04%; in assay [8], -8.48%; in [9], 1.7%; in assay [10], -0.6%.

By inhibition is commonly meant the relative decrease from the control value, in per cent.
